In paper PMC4336329 (PLoS ONE, 2015):
Screen size: about 310,000 compounds; about 14,000 (4.5%) showed an effect of 50% or more. Effects have a minus sign here. Shown is part of a subset that was picked to be rich in strong results.

biological target: human ether-à-go-go-related gene (hERG) potassium channel (human, UniProt Q12809); experiment: primary screen, population patch clamp on CHO cells stably expressing hERG; higher = less effect of the substance
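Note: peak tail current of the secondary pulse compared with the same well before compound.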

Sequence of human ether-à-go-go-related gene (hERG) potassium channel (Q12809 whole entry, looked up): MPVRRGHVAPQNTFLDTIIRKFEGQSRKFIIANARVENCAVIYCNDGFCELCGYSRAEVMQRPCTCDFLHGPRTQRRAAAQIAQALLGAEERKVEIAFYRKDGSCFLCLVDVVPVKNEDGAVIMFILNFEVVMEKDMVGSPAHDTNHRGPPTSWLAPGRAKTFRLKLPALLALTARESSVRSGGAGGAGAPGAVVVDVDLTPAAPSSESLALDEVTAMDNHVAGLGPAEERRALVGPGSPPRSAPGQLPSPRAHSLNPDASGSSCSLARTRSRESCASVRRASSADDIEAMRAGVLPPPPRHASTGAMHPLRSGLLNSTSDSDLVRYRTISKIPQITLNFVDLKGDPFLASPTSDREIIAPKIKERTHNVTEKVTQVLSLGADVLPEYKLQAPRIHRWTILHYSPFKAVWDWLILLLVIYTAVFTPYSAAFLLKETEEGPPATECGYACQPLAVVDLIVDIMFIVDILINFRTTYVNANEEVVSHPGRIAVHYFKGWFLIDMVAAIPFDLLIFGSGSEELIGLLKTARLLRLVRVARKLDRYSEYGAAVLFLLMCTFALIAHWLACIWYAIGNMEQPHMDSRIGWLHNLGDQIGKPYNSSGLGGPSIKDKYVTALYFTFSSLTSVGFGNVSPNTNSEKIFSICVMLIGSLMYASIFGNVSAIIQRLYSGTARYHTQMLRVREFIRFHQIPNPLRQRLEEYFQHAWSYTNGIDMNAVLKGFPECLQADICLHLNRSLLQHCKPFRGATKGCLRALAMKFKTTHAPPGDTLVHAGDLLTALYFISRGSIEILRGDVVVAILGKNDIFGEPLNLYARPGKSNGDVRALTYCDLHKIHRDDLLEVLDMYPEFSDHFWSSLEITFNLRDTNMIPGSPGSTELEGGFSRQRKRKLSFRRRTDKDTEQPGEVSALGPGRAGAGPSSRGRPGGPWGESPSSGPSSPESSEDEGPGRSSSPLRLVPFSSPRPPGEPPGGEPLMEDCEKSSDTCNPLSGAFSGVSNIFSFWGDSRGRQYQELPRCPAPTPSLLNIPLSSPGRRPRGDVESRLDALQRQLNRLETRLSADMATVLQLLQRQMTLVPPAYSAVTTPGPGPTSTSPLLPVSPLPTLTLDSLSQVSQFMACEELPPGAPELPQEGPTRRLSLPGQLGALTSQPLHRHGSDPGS

Going from `COC(=O)C1C(O)=C(C=Nc2cccc3ccccc23)C(=O)CC1(C)C` (stereo not drawn) to `CC1=C(C(=O)OCc2ccccc2)C(c2cccc3ccccc23)NC(=O)N1CCCC(=O)O` (stereo not drawn), the “hERG current change (%, negative = inhibition) at 10uM” value rises from -2.34% to 20.8%.

First: Cc1ccc(S(=O)(=O)NCc2ccccc2C)cc1
Second: CCN(CC)C(=O)c1ccc(S(=O)(=O)NCc2cccnc2)cc1
The “hERG current change (%, negative = inhibition) at 10uM” value of the first is lower: 11.6% for the first, 13.9% for the second.

Going from `N#CC(Sc1ccccn1)c1ccc(Cl)cc1` (stereo not drawn) to `Cc1ccccc1CSc1nccn1-c1ccccc1`, the “hERG current change (%, negative = inhibition) at 10uM” value rises from -18.2% to -8.94%.

First: CCCCN(C)C1CCN(C(=S)Nc2ccc(OC)cc2)CC1
Second: CCCCN(C)C1CCN(C(=S)Nc2ccc(OCC)cc2)CC1
The “hERG current change (%, negative = inhibition) at 10uM” value of the first is higher: -26% for the first, -76.7% for the second.

First: CCOc1ccc(NC(=S)N2CCC(N(C)CCN3CCOCC3)CC2)cc1
Second: CC(C)CNC(=S)N1CCC(Cc2ccccc2)CC1
The “hERG current change (%, negative = inhibition) at 10uM” value of the first is higher: -15.9% for the first, -40.1% for the second.

First: CC1CCC(N(C)C2CCN(C)CC2)CC1 (stereo not drawn)
Second: COc1cc2c(cc1OC)CN(c1nc(CN3CCOCC3)nc3sc4c(c13)CCC(C)C4)CC2 (stereo not drawn)
The “hERG current change (%, negative = inhibition) at 10uM” value of the first is higher: 11.3% for the first, -67.5% for the second.

Going from `CCCC12CN3CC(C)(CN(C1)C3c1cccs1)C2=O` (stereo not drawn) to `CCCN1CCN(C(=O)CCS(=O)(=O)c2cc3c(cc2Cl)NC(=O)CO3)CC1`, the “hERG current change (%, negative = inhibition) at 10uM” value falls from -7.68% to -48%.

Going from `CC(=O)c1ccc(NC(=O)C2CCCC2)cc1` to `CCc1ccc(OCC(=O)NC(=S)Nc2ccc(S(=O)(=O)NC3CCCCC3)cc2)cc1`, the “hERG current change (%, negative = inhibition) at 10uM” value rises from 10.7% to 19.9%.

Compared with `Cl.O[Si](CCCN1CCCCC1)(c1ccc(F)cc1)C1CCCCC1` (stereo not drawn), `Fc1ccc(OCCCCCN2CCCC2)cc1` is higher in “hERG current change (%, negative = inhibition) at 10uM” value: -54.3% for the first, 4.62% for the second.

Compared with `Fc1ccc(OCCCCCCN2CCCC2)cc1`, `COc1ccc(S(=O)(=O)NCC2CCCN(C(=O)CCC(F)(F)F)C2)cc1` (stereo not drawn) is higher in “hERG current change (%, negative = inhibition) at 10uM” value: -9.37% for the first, 2.06% for the second.

First: Cc1ccc(C2CC(=O)C=C(NCc3ccccc3)C2)cc1 (stereo not drawn)
Second: O=C1C=C(NCc2ccncc2)CC(c2ccccc2)C1 (stereo not drawn)
The “hERG current change (%, negative = inhibition) at 10uM” value of the first is higher: -38.8% for the first, -70.7% for the second.

First: O=C1C=C(NNC(=O)c2ccncc2)CC(c2ccccc2)C1 (stereo not drawn)
Second: O=C1C=C(Nc2ccccc2)CC(c2ccccc2)C1 (stereo not drawn)
The “hERG current change (%, negative = inhibition) at 10uM” value of the first is lower: -1.64% for the first, 9.51% for the second.

First: CC(C)CCNC1=CC(=O)CC(c2ccccc2)C1 (stereo not drawn)
Second: COc1ccc(C2CC(=O)C=C(NCCC(C)C)C2)cc1 (stereo not drawn)
The “hERG current change (%, negative = inhibition) at 10uM” value of the first is higher: -33.2% for the first, -73.2% for the second.

First: O=C1C=C(NCc2ccc3c(c2)OCO3)CC(c2ccccc2)C1 (stereo not drawn)
Second: COc1ccc(C2CC(=O)C=C(NCc3ccc4c(c3)OCO4)C2)cc1 (stereo not drawn)
The “hERG current change (%, negative = inhibition) at 10uM” value of the first is lower: -76.9% for the first, -73.1% for the second.

Compared with `COc1ccc([C@H]2CC(=O)C=C(c3ccc4c(c3)OCO4)C2)cc1`, `COc1ccc2cc(C3=CC(=O)C[C@H](c4ccc5c(c4)OCO5)C3)ccc2c1` is higher in “hERG current change (%, negative = inhibition) at 10uM” value: -22.9% for the first, 17.3% for the second.

Going from `O=C1C=C(c2ccccc2)C[C@@H](c2ccc3c(c2)OCO3)C1` to `Cc1cc(C(=O)NCc2ccc3c(c2)OCO3)n(-c2ccccc2)n1`, the “hERG current change (%, negative = inhibition) at 10uM” value falls from -4.15% to -14.8%.

First: COc1ccc(C2CC(=O)C=C(NCC3CCCO3)C2)cc1 (stereo not drawn)
Second: COc1ccc(-c2csc(N)n2)cc1
The “hERG current change (%, negative = inhibition) at 10uM” value of the first is lower: -9.1% for the first, -6.71% for the second.

Going from `O=C(N/N=C\c1ccco1)Nc1cccc(Cl)c1` to `CCn1c(SCC(=O)N/N=C/c2ccc(O)c(OC)c2)nc2ccccc21`, the “hERG current change (%, negative = inhibition) at 10uM” value rises from -5.83% to 2.36%.

Going from `CC1CCCCC1NC(=O)CCCn1c(=S)[nH]c2ccsc2c1=O` (stereo not drawn) to `CNC(=O)/C(C#N)=C/c1c(N2CC(C)OC(C)C2)nc2ccccn2c1=O` (stereo not drawn), the “hERG current change (%, negative = inhibition) at 10uM” value falls from 12.9% to 1.43%.

First: C=CCn1c(SCC(=O)NNC(=S)Nc2ccccc2)nnc1-c1ccccc1
Second: Cc1cc([N+](=O)[O-])ccc1NC(=O)CSc1nncn1-c1ccccn1
The “hERG current change (%, negative = inhibition) at 10uM” value of the first is higher: 15.9% for the first, -28.1% for the second.

Going from `NC(=O)c1cccnc1OCC(F)(F)F` to `Cc1c(C(=O)NCCSCc2cccc(C(F)(F)F)c2)cnn1-c1ccc(Cl)cc1`, the “hERG current change (%, negative = inhibition) at 10uM” value falls from 2.21% to -30.6%.

Compared with `CCOc1ccc(NC(=O)CN(C)S(=O)(=O)c2ccc3c(c2)CCC(=O)N3)cc1`, `Cc1ccccc1CN(c1ccc(C(=O)N/N=C/c2ccc(OCC(N)=O)cc2)cc1)S(C)(=O)=O` is higher in “hERG current change (%, negative = inhibition) at 10uM” value: -41.3% for the first, 5.85% for the second.

Going from `Cc1c(C(=O)NCCSCc2ccc(F)cc2)cnn1-c1ccc(Cl)cc1` to `Cc1c(C(=O)NCCSCc2cccc(C(F)(F)F)c2)cnn1-c1ccc(F)cc1`, the “hERG current change (%, negative = inhibition) at 10uM” value falls from -34.6% to -64.6%.

First: CC(C)CCNC(=O)CN(Cc1cccs1)C(=O)CCC(=O)Nc1nccs1
Second: CCN(CC)S(=O)(=O)c1ccc(C(=O)OCCNC(=O)c2cccnc2)cc1
The “hERG current change (%, negative = inhibition) at 10uM” value of the first is lower: -10.6% for the first, -2.68% for the second.

Compared with `N#Cc1c2c(c(Nc3ccc(O)cc3)n3c1nc1ccccc13)CCC2`, `CC(=O)c1ccc(Nc2c3c(c(C#N)c4nc5ccccc5n24)CCC3)cc1` is lower in “hERG current change (%, negative = inhibition) at 10uM” value: 5.51% for the first, -73.2% for the second.

Compared with `COCCNc1c2c(c(C#N)c3nc4ccccc4n13)CCCC2`, `N#Cc1c2c(c(NCCOCCO)n3c1nc1ccccc13)CCCC2` is lower in “hERG current change (%, negative = inhibition) at 10uM” value: -44.1% for the first, -63.3% for the second.

First: CN(C)CCNc1c2c(c(C#N)c3nc4ccccc4n13)CCCC2
Second: N#Cc1c2c(c(Nc3ccccc3)n3c1nc1ccccc13)CCC2
The “hERG current change (%, negative = inhibition) at 10uM” value of the first is lower: -23.5% for the first, 19.5% for the second.

Compared with `CCOC(=O)N1CCN(S(=O)(=O)Cc2ccccc2)CC1`, `CC(C)C(=O)N1CCC(Cc2ccccc2)CC1` is lower in “hERG current change (%, negative = inhibition) at 10uM” value: 15.5% for the first, 4.6% for the second.

Going from `Cc1ccc(S(=O)(=O)Nc2cc(C)c(O)c(Sc3n[nH]c(C)n3)c2)cc1` to `CCOC(=O)c1nn(-c2ccc(C)cc2)c2nc(Nc3ccccc3)cc(=O)n12`, the “hERG current change (%, negative = inhibition) at 10uM” value rises from 2.79% to 21.9%.

Going from `O=C(Cn1cc(C(=O)COc2ccccc2)c2ccccc21)NCc1ccco1` to `COc1ccc(N(C(=O)Cn2nnc3ccccc32)C(C(=O)NCc2ccco2)c2cccnc2)cc1` (stereo not drawn), the “hERG current change (%, negative = inhibition) at 10uM” value rises from -0.105% to 9.77%.

First: COc1cc2c(cc1OC)CN(c1nc(CN3CCOCC3)nc3sc4c(c13)CCCC4)CC2
Second: COc1cc2c(cc1OC)CN(c1nc(CN3CCCCC3)nc3sc4c(c13)CCCC4)CC2
The “hERG current change (%, negative = inhibition) at 10uM” value of the first is higher: -73.6% for the first, -81.2% for the second.

Compared with `COc1cccc(Nc2nc(CN3CCOCC3)nc3sc4c(c23)CCCC4)c1`, `Cc1cccc(Oc2nc(CN3CCOCC3)nc3sc4c(c23)CCCC4)c1` is higher in “hERG current change (%, negative = inhibition) at 10uM” value: -53.1% for the first, -29.7% for the second.

Going from `CCNc1nc(CN2CCOCC2)nc2sc3c(c12)CCC3` to `Clc1nc(CN2CCOCC2)nc2sc3c(c12)CCC3`, the “hERG current change (%, negative = inhibition) at 10uM” value rises from -7.54% to 14.5%.

Compared with `c1nc(N2CCOCC2)c2c3c(sc2n1)CCCC3`, `c1ccc2c(c1)CCN(c1nc(CN3CCOCC3)nc3sc4c(c13)CCCC4)C2` is lower in “hERG current change (%, negative = inhibition) at 10uM” value: -7.14% for the first, -60.2% for the second.

First: Cc1cc(S(=O)(=O)Nc2nc(CN3CCOCC3)nc3sc4c(c23)CCCC4)ccc1F
Second: O=S(=O)(Nc1nc(CN2CCOCC2)nc2sc3c(c12)CCCC3)c1cc(F)ccc1F
The “hERG current change (%, negative = inhibition) at 10uM” value of the first is higher: -17.2% for the first, -34.9% for the second.

Compared with `CC1CCc2c(sc3nc(CN4CCOCC4)nc(N4CCc5ccccc5C4)c23)C1` (stereo not drawn), `Cc1ccc(Oc2nc(CN3CCOCC3)nc3sc4c(c23)CCC(C)C4)cc1C` (stereo not drawn) is higher in “hERG current change (%, negative = inhibition) at 10uM” value: -8.23% for the first, 7.99% for the second.

Going from `COc1cc2c(cc1OC)CN(c1nc(CN3CCCC3)nc3sc(C)c(C)c13)CC2` to `Cc1sc2nc(CN3CCCCC3)nc(Cl)c2c1C`, the “hERG current change (%, negative = inhibition) at 10uM” value rises from -75.6% to -24.5%.

Going from `COc1cc2c(cc1OC)CN(c1ccc(C(F)(F)F)cn1)CC2` to `COc1ccc(CN2CCN(Cc3cc4ccccc4o3)CC2CCO)cc1C` (stereo not drawn), the “hERG current change (%, negative = inhibition) at 10uM” value falls from 15.9% to -40.4%.

Compared with `O=c1[nH]c(=O)n(Cc2ccccc2)c(O)c1/C=N/Nc1c(F)c(F)c(F)c(F)c1F`, `O=C(O)c1cccc(CN2C(=O)CSC2=O)c1` is higher in “hERG current change (%, negative = inhibition) at 10uM” value: 3.83% for the first, 19.4% for the second.

Compared with `COc1cccc(-c2ccc3nnc(SCC(=O)N4CCCC4)n3n2)c1`, `COc1ccc(CC2(CO)CCN(Cc3cc4ccccc4o3)CC2)cc1` is lower in “hERG current change (%, negative = inhibition) at 10uM” value: -17.1% for the first, -52.2% for the second.

Going from `Clc1nc(CN2CCCCC2)nc2sc3c(c12)CCCC3` to `Clc1nc(CN2CCCCC2)nc2sc3c(c12)CCC3`, the “hERG current change (%, negative = inhibition) at 10uM” value falls from -23.1% to -33.6%.

Compared with `CO/N=C/c1cccn1-c1nccc(N(C)C)c1C#N`, `CCOC(=O)Cc1csc(NC(=O)c2cc(OC)cc(OC)c2)n1` is lower in “hERG current change (%, negative = inhibition) at 10uM” value: -2.01% for the first, -10.6% for the second.

First: CCC(C)[C@H](NC(=O)N1CCC(Cc2ccccc2)CC1)C(=O)O (stereo partly drawn)
Second: CC(C)[C@H](NC(=O)N1CCC(Cc2ccccc2)CC1)C(=O)O
The “hERG current change (%, negative = inhibition) at 10uM” value of the first is higher: 15.2% for the first, 6.12% for the second.

Compared with `CC(C(O)c1ccc(O)cc1)N1CCC(Cc2ccccc2)CC1.O=C(O)C(O)C(O)C(=O)O` (stereo not drawn), `CC(C(O)c1ccc(O)cc1)N1CCC(Cc2ccccc2)CC1.O.O=C(O)C(O)C(O)C(=O)O` (stereo not drawn) is higher in “hERG current change (%, negative = inhibition) at 10uM” value: -71.4% for the first, -65.4% for the second.

Going from `C[C@H](NC(=O)N1CCC(Cc2ccccc2)CC1)C(=O)O` to `CC(C)NC(=S)N1CCC(Cc2ccccc2)CC1`, the “hERG current change (%, negative = inhibition) at 10uM” value falls from 15.5% to -2.26%.

First: C[C@@H](CN1CCC(Cc2ccccc2)CC1)[C@@H](O)c1ccc(O)cc1.Cl
Second: OCC1(Cc2ccccc2)CCN(Cc2cc3ccccc3o2)CC1
The “hERG current change (%, negative = inhibition) at 10uM” value of the first is lower: -71.3% for the first, -51.7% for the second.

`OCC1(Cc2ccccc2)CCN(Cc2cnc(-c3cccc4ccccc34)nc2)CC1` was tested, and the “hERG current change (%, negative = inhibition) at 10uM” value was 10.8%.
